# High-throughput results (PubChem)
# Rows were chosen to be rich in hits. Some 19% of all compounds tested hit in one or more screens of this group.
# IL1B secr inh = inflammasome signaling inhibition, IL-1 beta readout | 360,000 compounds, 4.7% hits | activity change, % at 57.5 µM | THP-1 LPS/ATP IL-1B secretion, AlphaLISA, 16 h; stronger effect = lower value; in the data active = activity change below about -50%; inconclusive = mostly about -30% to -49%
#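 Secreted IL-1B measured by AlphaLISA bead assay after 16 h compound exposure of THP-1 cells; compounds (final up to 57.5 uM) added 1 h before LPS (250 ng/mL) and ATP (1.25 mM) stimulation; lower signal means less secretion.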
# HT1080NT lethal = kills 2HG-producing HT-1080-NT fibrosarcoma cells. HT-1080-NT fibrosarcoma viability, CellTiter-Glo ATP luminescence, 48 h. Potency, µM (doses to about 46.1 µM), for inactives: at the highest dose activity, negative = less viability, actives largely listed as cytotoxic. 360,000 compounds, 1.6% hits. AID 686970;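 also: NT is the 2HG producing partner of a matched IDH1 knockdown line; potency is read from the fitted curve at half-maximal effect; 0% = DMSO-treated cells and -100% = media-only wells without cells; nearly all actives have a fitted effect of over 55% in size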
#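 750 cells/well, RPMI + 5% FBS; 2 h settle, compound pin-transfer, 48 h at 37 degrees C. CellTiter-Glo 10 min RT, luminescence. Normalized to DMSO and media-only wells.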
# TDP1 cell noCPT = qHTS for Inhibitors of human tyrosyl-DNA phosphodiesterase 1 (TDP1): qHTS in cells in absence of CPT. DT40 Tdp1-/- hTDP1 cells, no CPT, ATP luminescence, 48 h. Potency, µM (doses to about 46.2 µM), inactives show at the highest dose activity change, negative = growth inhibition, actives largely listed as inhibitors. 420,000 compounds, 15% hits. AID 686978, 2013; also: potency is read from the fitted curve at half-maximal effect; nearly all actives have a fitted effect of over 55% in size
#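 Growth of hTDP1-complemented DT40 Tdp1-knockout cells is measured by ATP luminescence after at least 48 hr compound exposure at 37 °C, with DMSO substituting for the 20 nM CPT used in the parallel screen.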
# HT1080 IDH1KD tx = HT-1080 IDH1 knockdown cell toxicity (counter line). HT-1080 IDH1 knockdown viability, ATP luminescence, 48 h. Potency, µM (highest dose often 46.1 µM), without a hit: top-dose activity, negative = toxicity, usual class: cytotoxic. 360,000 compounds, 2% hits;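 also: potency is read from the fitted curve at half-maximal effect; 0% = DMSO wells and -100% = cell-free medium wells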
#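 CellTiter-Glo luminescence after 48 h compound exposure at 37 degrees C of IDH1-knockdown HT-1080 cells in 5% FBS RPMI. %Activity scaled between DMSO wells and cell-free media wells, with curves fitted and assigned curve classes.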
# DT40 TDP1 CPT = growth inhibition of DT40 Tdp1-/-;hTDP1 cells with camptothecin (screen for TDP1 inhibitors); chicken DT40 Tdp1-/-;hTDP1 cells + 20 nM CPT, ATP luminescence, 48 h; 420,000 compounds, 12% hits; Potency, µM (doses to about 46.2 µM), for inactives: at the top dose activity change, negative = growth inhibition, hits mostly inhibitors; AID 686979; also: potency is read from the fitted curve at half-maximal effect; nearly all actives have a fitted effect of over 55% in size
#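 Chicken DT40 Tdp1-/- cells complemented with human TDP1, 400 cells/well, exposed to compounds plus 20 nM camptothecin for at least 48 h at 37 C; viability read as ATP content by CellTiter-Glo luminescence.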
# * hit, by the source's call; ? = inconclusive; . = not tested or not shown; [ ] = remark or other dose. Unless noted, calls follow the shape of the dose curve; as a rule, active = well fitted curve in the direction sought with a large enough effect; inconclusive = small, poorly fitted or top-dose-only effect, or another doubt; inactive = no such curve, though single readings can be large; an effect the other way counts as inactive or inconclusive. Unless noted, % is scaled to controls: 0 for no effect and ±100 for the full control effect.
SMILES,IL1B secr inh,HT1080NT lethal,TDP1 cell noCPT,HT1080 IDH1KD tx,DT40 TDP1 CPT
O=C(c1c(F)cccc1F)N(Cc1ccccn1)C1CCCC1,5,-2%,4.6µM*,?,18µM*
CN(c1ccccc1)c1ncnc2c1ncn2C,-10,5%,-8%,14%,-23%
Nc1c(N(Cc2ccccc2)C(=O)COc2ccc([N+](=O)[O-])cc2)c(=O)[nH]c(=O)n1Cc1ccccc1,42,?,?,?,5.8µM*
COc1ccc(/C=C2\OC(=O)c3c(OC)cccc32)cc1OC,?,13%,?,4%,-28%
O=C1NC(=O)c2cc(Br)cc3cccc1c23,-4,9%,-18%,?,-2%
CCOC(=O)Cc1ccc(Nc2nc(NCc3ccccc3)nc3ccsc23)cc1,-3,-20%,15µM*,-13%,23µM*
CC1Nc2ncnc(N3CCN(c4ccccc4)CC3)c2N(Cc2ccc(Br)cc2)C1=O (stereo not drawn),?,-27%,21µM*,?,?
CN(C)/C=C/C(=O)c1ccc2noc(-c3ccccc3)c2c1,-52*,?,?,-14%,?
COc1ccc(NC(=O)c2ccccc2NS(=O)(=O)c2ccc(CNC(C)=O)cc2)c(OC)c1,53,13µM*,?,?,?
COc1ccc2cc(C3=CC(=O)CCC3)ccc2c1,-11,2%,?,-7%,-17%
Cc1ccc2c(c1)c1c3n2CCN(CC(N)=O)C3CCC1 (stereo not drawn),-2,-3%,?,12%,?
O=C(NC1(O)C(=O)c2ccccc2C1=O)c1c(Cl)cccc1Cl,7,-2%,26µM*,-3%,?
CC(=O)NCCC(=O)Nc1cccc(S(=O)(=O)N(C)c2ccccc2)c1,24,-5%,3%,3%,-7%
COCCCNC(=S)N1CCN(c2ccccc2)CC1,27,21%,0%,18%,5%
COc1ccc(Cl)cc1NC(=O)c1nc(S(C)(=O)=O)ncc1N(Cc1ccc(C)cc1)Cc1ccco1,.,.,9.2µM*,.,8.2µM*
O=C(CS(=O)Cc1ccccc1Cl)Nc1ccccc1Cl (stereo not drawn),4,-2%,1%,-2%,11%
CCN(CC)CCSc1c(C(C)C)cnc2c1c(=O)n(C)c(=O)n2C,.,.,-2%,.,4%
Cc1cc(C)nc(SCC(=O)NN=C2CCCC2)n1,1,8%,21µM*,9%,?
O=C(CN1C(=O)CCC1=O)NCC12CC3CC(CC(C3)C1)C2,?,1%,26µM*,-1%,?
CCc1ccc(N(CC)C(=O)c2sc3nc4n(c(=O)c3c2C)CCCC4)cc1,.,.,21µM*,.,26µM*
CC(C)NC(=O)Nc1ccc2c(c1)C(=O)N([C@H](C)CO)C[C@H](C)[C@@H](CN(C)C(=O)NC(C)C)O2,9,-5%,0%,14%,-1%
BrC(/C=C\c1ccccc1)=N/Nc1nc(N2CCOCC2)nc(N2CCOCC2)n1,-6,?,10µM*,?,7.3µM*
Cc1ccc2cc(CCNC(=O)c3ccc4c(c3)OCO4)c(=O)[nH]c2c1C,0,16%,15µM*,6%,21µM*
CC(=O)C1=C(C)NC(=S)NC1c1cc([N+](=O)[O-])ccc1O (stereo not drawn),3,0%,-1%,1%,-1%
COC(=O)c1cccc(Cn2c(Cl)c(/C=N/NC(=O)c3ccco3)sc2=O)c1,?,0%,9.2µM*,-20%,?
SMILES,IL1B secr inh,HT1080NT lethal,TDP1 cell noCPT,HT1080 IDH1KD tx,DT40 TDP1 CPT
Cc1cc(Nc2ccc3c(c2)OCCO3)n2ncnc2n1,31,3%,0%,13%,-25%
Cc1ccc(S(=O)(=O)N2CCC(=O)N(C(COC(=O)Nc3ccccc3)Cc3ccccc3)CC2)cc1 (stereo not drawn),0,5%,?,-3%,21µM*
CCNC(=S)Nc1ccc(OCc2nc3ccccc3s2)cc1,9,-9%,23µM*,-11%,16µM*
Cc1cc(OC(C)C(=O)Nc2ccccc2C(=O)N2CCCC2)ccc1Cl (stereo not drawn),0,-3%,?,-2%,?
CC(C)c1ccc(CN2CCN(C(=O)CCl)CC2)cc1,-100*,?,0.73µM*,?,1.2µM*
O=C(CSc1cccc2cccnc12)OCC(=O)c1ccc(Br)cc1,13,-13%,-15%,-6%,-1%
CC(=O)N(CCC(Cc1ccccc1)c1ccc2c(c1)OCO2)Cc1ccc(Cl)cc1 (stereo not drawn),?,?,16µM*,?,?
Cc1cc2nc(C3CCCCC3)c(Cc3cccc(Cl)c3)n2c(C)c1Br,38,13%,-25%,-2%,-18%
N#Cc1ccc(OCC(O)CN2CCN(CC(O)COc3ccc(C#N)cc3)CC2)cc1 (stereo not drawn),16,8%,26µM*,4%,?
COC(=O)c1cnc(SC)nc1C,-13,-13%,1%,2%,-20%
Cc1cc(C)c2c(=O)c3c(oc2c1)C(=O)N(CCO)C3c1cccc(O)c1 (stereo not drawn),-58*,2%,-16%,-2%,-14%
Clc1ccccc1-c1nc2nc3ccccc3nc2n1-c1ccc2c(c1)OCO2,-10,4%,23µM*,0%,?
COc1ccc(-c2c(-c3ccccc3OC)sc3ccccc23)cc1OC,-3,-19%,4%,-10%,?
O=C(CC(c1ccco1)C1CCCCC1=O)c1ccccc1 (stereo not drawn),0,-10%,?,-10%,?
OCCC1CN(Cc2cccn2-c2cccnc2)CCN1C1CCCCC1 (stereo not drawn),-2,6%,-1%,2%,5%
O=C(Nc1ccccc1)Nc1cccc(-c2cn3cccnc3n2)c1,-14,2%,?,-13%,-14%
COc1cccc(Cn2cc(-c3cccc(C(F)(F)F)c3)nn2)c1,5,21%,?,9%,?
CN(CC(=O)Nc1ccc(N2CCOCC2)cc1)C(=O)CCc1ccccc1Cl,9,-1%,-29%,-7%,?
Cc1cc(=O)n2c(C(=O)Nc3ccc(C(=O)OC(C)C)cc3)c(C(=O)Nc3ccccc3)sc2n1,21,?,15µM*,-23%,?
